The target in the experiment is Guanine nucleotide-binding protein G(I)/G(S)/G(T) subunit beta-1 (UniProt P62873). The experiment is described as follows: cross-link between two proteins; cross-linking mass spectrometry.

Experimental findings from article PMC10214531 are described below.

With “Guanine nucleotide-binding protein G(I)/G(S)/G(O) subunit gamma-2, P59768”, the “listed as a hit” value is “yes”.
